Bioassay records (PubChem BioAssay)
U2OS ROS induce = ROS inducers in U2OS cancer cells, primary screen, cell-based, H2DCF-DA fluorescence; U2OS ROS induction; ROS induction (% of piperlongumine), % at 10 µM; 46,000 tested, 2% active; in the data active means ROS induction above about 79%, passing the limit was not always enough; inconclusive means no clear call, values can overlap the other calls
NOMO-1 viab = NOMO-1 AML cell viability reduction, primary screen, STK33 inhibitor project, CellTiter-Glo luminescence | NOMO-1 AML viability, 72 h | inhibition, % (no concentration beside the values) | 37,000 tested, 7.5% active; in the data active means inhibition above about 80%; inconclusive means no clear call, values can overlap the other calls
Hits are given with their value; . = inactive; ? = inconclusive; / = no result given. This is one part of a sample in which hits are shown more often than they occur.

SMILES	U2OS ROS induce	NOMO-1 viab
C[C@H](CO)N1C[C@H](C)[C@H](CN(C)C(=O)Nc2ccc(C(F)(F)F)cc2)Oc2ccc(NC(=O)Nc3ccc(F)cc3)cc2C1=O	96	104
C[C@@H]1CN([C@@H](C)CO)C(=O)c2cc(NC(=O)Nc3ccccc3)ccc2O[C@@H]1CN(C)Cc1ccncc1	.	.
CC12CC3CC(C1)CC(NC(=O)c1ccc(Cl)cc1Cl)(C3)C2	.	114.6
C[C@H](CO)N1C[C@H](C)[C@H](CN(C)CC2CCCCC2)Oc2ccc(NC(=O)Nc3ccc(C(F)(F)F)cc3)cc2CC1=O	153	128
Cc1nc2c([nH]1)C(c1ccc(C(C)C)cc1)C(C#N)=C(N)O2 (stereo not drawn)	.	.
Cc1ccc(OCC(=O)Nc2cccc(-c3nc4ccccc4[nH]3)c2)cc1	.	.
C[C@@H]1CN([C@@H](C)CO)C(=O)c2cc(NC(=O)Nc3ccc(F)cc3)ccc2O[C@@H]1CN(C)Cc1ccccc1	.	.
COc1ccc(NC(=O)Nc2ccc3c(c2)C(=O)N([C@@H](C)CO)C[C@H](C)[C@@H](CN(C)S(=O)(=O)c2ccc(F)cc2)O3)cc1	.	.
C[C@@H]1CN([C@H](C)CO)C(=O)Cc2cc(NC(=O)Nc3ccc(C(F)(F)F)cc3)ccc2O[C@H]1CN(C)C(=O)Nc1ccc(C(F)(F)F)cc1	.	.
C[C@@H]1CN([C@H](C)CO)C(=O)c2cccc(NC(=O)Nc3ccc4c(c3)OCO4)c2O[C@H]1CN(C)Cc1ccc(C(=O)Nc2ccccc2N)cc1	.	127
C[C@@H]1CN([C@@H](C)CO)C(=O)c2cccc(NC(=O)Nc3ccccc3)c2O[C@H]1CN(C)Cc1ccc(C(=O)Nc2ccccc2N)cc1	.	125
C[C@@H]1CCCCO[C@H](CN(C)Cc2ccc(C(=O)O)cc2)[C@@H](C)CN([C@H](C)CO)C(=O)c2cc(NS(=O)(=O)c3cn(C)cn3)ccc2O1	.	.
CN(CC(=O)O)C(=O)c1ccc(S(=O)(=O)N2CCCC2)cc1	.	.
C[C@@H]1CN([C@H](C)CO)C(=O)c2cccc(NC(=O)Nc3ccc(F)cc3)c2O[C@H]1CN(C)S(=O)(=O)c1cccs1	.	.
CC(C)NC(=O)N(C)C[C@H]1Oc2c(NC(=O)c3cnccn3)cccc2C(=O)N([C@H](C)CO)C[C@@H]1C	.	.
C[C@@H]1CN([C@H](C)CO)C(=O)c2cc(NC(=O)NC3CCCCC3)ccc2O[C@@H]1CN(C)Cc1ccncc1	.	.
C[C@H]1CN([C@@H](C)CO)C(=O)Cc2cc(NC(=O)Nc3ccc(F)cc3)ccc2O[C@@H]1CN(C)CC1CC1	.	.
CC(C)NC(=O)N(C)C[C@@H]1Oc2ccc(NC(=O)Nc3ccc4c(c3)OCO4)cc2CC(=O)N([C@H](C)CO)C[C@H]1C	126	.
Cc1noc(C)c1NC(=O)Nc1ccc2c(c1)CC(=O)N([C@H](C)CO)C[C@@H](C)[C@@H](CN(C)Cc1ccc(Oc3ccccc3)cc1)O2	.	.
CCCCCCCCN1C(=O)C(C(C)=O)=C(C)C1(C)O (stereo not drawn)	.	98
COc1ccc(CC(=O)Nc2ccc(S(N)(=O)=O)cc2)cc1OC	/	.
C[C@@H]1CN([C@H](C)CO)C(=O)c2cccc(NS(=O)(=O)c3ccc(Cl)cc3)c2O[C@H]1CN(C)S(=O)(=O)c1ccc(F)cc1	.	.
CNC[C@@H]1Oc2ccc(NC(=O)NC(C)C)cc2CC(=O)N([C@@H](C)CO)C[C@@H]1C	.	.
C[C@@H]1CN([C@@H](C)CO)C(=O)Cc2cc(N(C)C)ccc2O[C@@H]1CN(C)Cc1ccc(Cl)c(Cl)c1	.	127
C[C@@H]1CN([C@H](C)CO)C(=O)c2cc(NC(=O)Nc3ccc(C(F)(F)F)cc3)ccc2O[C@@H]1CN(C)Cc1ccc(Oc2ccccc2)cc1	.	?
SMILES	U2OS ROS induce	NOMO-1 viab
Cc1cc(C)c(NC(=O)CN(c2ccc(Oc3ccccc3)cc2)S(C)(=O)=O)c(C)c1	.	.
COc1cc(O)c2c(=O)c(OC)c(-c3cc(O)c(OC)c(OC)c3)oc2c1	.	.
Cc1ccc(S(=O)(=O)Nc2ccc3c(c2)CC(=O)N([C@H](C)CO)C[C@@H](C)[C@H](CN(C)Cc2ccc(-c4ccccc4)cc2)O3)cc1	?	95
CC1(C)CC(C)(c2ccccc2)c2cc(SC#N)ccc2N1 (stereo not drawn)	114	114
CC(NC(=O)CSc1nnc2c3ccccc3n(C)c2n1)c1ccccc1 (stereo not drawn)	.	.
O=C(N/N=C/c1cccc(Oc2ccccc2)c1)c1ccccc1O	.	/
CCOC(=O)c1c(C)oc2ccc(S(=O)(=O)n3cc(-c4ccc(C)cc4)c(N)n3)cc12	.	.
c1ccc(-c2nnc(N3CCc4ccccc43)nc2-c2ccccc2)cc1	103	.
C/C=C(/C)C(=O)O[C@H]1[C@H](OC(=O)/C(C)=C\C)[C@]2(CO)[C@H](O)C[C@]3(C)C(=CCC4[C@@]5(C)CC[C@H](OC6OC(C(=O)O)C(O)C(OC7OC(C)C(O)C(OC8OC(CO)C(O)C(O)C8O)C7O)C6O)C(C)(C)C5CC[C@]43C)[C@@H]2CC1(C)C (stereo partly drawn)	.	122
NC(N)=NC(=O)c1nc(Cl)c(N)nc1N	.	.
C[C@H](CO)N1C[C@H](C)[C@H](CN(C)CC2CCCCC2)Oc2ccc(NC(=O)Cc3ccccc3)cc2CC1=O	.	.
C[C@@H]1CN([C@@H](C)CO)C(=O)c2cccc(NC(=O)Nc3ccccc3)c2O[C@H]1CN(C)Cc1ccc(Cl)c(Cl)c1	?	102.4
C[C@@H]1CN([C@H](C)CO)C(=O)Cc2cc(NC(=O)c3ccncc3)ccc2O[C@H]1CN(C)Cc1ccccc1	.	.
Cc1ccnc(NC(c2ccc([N+](=O)[O-])cc2)c2ccc3ccc(C)nc3c2O)c1 (stereo not drawn)	/	118
C=C1CC[C@@H]2[C@](C)(CO[C@@H]3O[C@H](CO)[C@@H](O)[C@H](O)[C@H]3O)CCC[C@@]2(C)[C@@H]1CCC1=CCOC1=O	.	.
NC(=NCc1ccc(Cl)cc1Cl)NC(=O)c1nc(Cl)c(N)nc1N	.	120
CC1CCCC(NC(=O)c2ccc3c(SCC(=O)O)c4c(nc3c2)CCC4)C1C (stereo not drawn)	.	/
Cc1ccc(S(=O)(=O)Nc2cccc3c2O[C@H](CN(C)S(=O)(=O)c2ccccc2)[C@H](C)CN([C@H](C)CO)C3=O)cc1	.	.
C[C@@H]1CCCCO[C@@H](CN(C)S(=O)(=O)c2cn(C)cn2)[C@@H](C)CN([C@H](C)CO)C(=O)c2cc(NS(=O)(=O)c3cn(C)cn3)ccc2O1	.	.
CC(=O)Nc1nonc1-c1nc2ccccc2n1Cc1cccc2ccccc12	/	118.3
C[C@H](CO)N1C[C@H](C)[C@H](CN(C)Cc2ccc(Oc3ccccc3)cc2)Oc2ccc(N(C)C)cc2CC1=O	.	.
C[C@H](CO)N1C[C@H](C)[C@@H](CN(C)S(=O)(=O)c2ccccc2)Oc2ccc(NS(C)(=O)=O)cc2C1=O	.	.
C=C(C(=O)O[C@H]1C/C(C)=C\CC/C(CO)=C\[C@H]2OC(=O)C(=C)[C@H]12)C(O)CO (stereo partly drawn)	.	.
Cc1ccc(S(=O)(=O)N(C)C[C@@H]2Oc3c(NC(=O)c4ccc(-c5nccs5)cc4)cccc3C(=O)N([C@H](C)CO)C[C@@H]2C)cc1	.	82
CCOC(=O)N1CCC(NS(=O)(=O)c2cccs2)CC1	.	/
SMILES	U2OS ROS induce	NOMO-1 viab
N#Cc1ccc(CSc2nc(-c3cccs3)c3c(c2C(=O)O)CCCC3)cc1	.	.
COc1ccc(-c2noc(N3CCC(C(=O)NCCN4CCc5ccccc5C4)CC3)n2)cc1	.	/
O=C(/C=C/Oc1ccc(Cl)cc1)c1ccc(Br)cc1	?	117
CC(Oc1ccc(C(=O)Nc2ccc(Cl)cc2)cc1)C(=O)Nc1ccc(Br)cc1 (stereo not drawn)	.	136
C[C@@H]1CN([C@@H](C)CO)C(=O)c2cc(N(C)C)ccc2O[C@@H]1CN(C)Cc1ccc(Oc2ccccc2)cc1	.	90
COc1ccc(S(=O)(=O)Nc2ccc3c(c2)C(=O)N([C@H](C)CO)C[C@H](C)[C@H](CN(C)Cc2ccc(Cl)c(Cl)c2)O3)cc1	.	.
